# Source: PubChem BioAssay (EPA / NIEHS)
# Active and inactive are the calls of the source. Rule for the calls: active = hit-call score of the fitted dose curve at least 0.9, where 1 is the maximum; inactive = score below 0.9.
# Read-out: flavin-containing dimethylaniline monooxygenases 3 (FMO3), FMO3 (gene 2328)
# Assay: LTEA_HepaRG_FMO3: Life Technologies and Expression Analysis (LTEA) Assay for flavin-containing dimethylaniline monooxygenases 3 (FMO3) using HepaRG (AID 2283453);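 for AC50: differentiated human HepaRG liver cells in serum-free induction medium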
# Conditions: mRNA level, 48 h; actives raise or lower the signal
# In short: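 Differentiated HepaRG cells in serum-free induction medium, exposed 48 h in duplicate to 8 half-log concentrations up to 100 uM in 0.5% DMSO. FMO3 mRNA by qRT-PCR, normalized to ACTB, GAPDH, POLR2A; bidirectional fit vs DMSO.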
Compound,outcome,AC50
O=c1c(-c2ccc(O)cc2)coc2cc(O)ccc12,inactive,
Oc1cccc(O)c1,inactive,
O=[N+]([O-])c1ccc(O)cc1,inactive,
CCC(=C(c1ccc(O)cc1)c1ccc(OCCN(C)C)cc1)c1ccccc1,inactive,
C#C[C@]1(O)CC[C@H]2[C@@H]3CCC4=CC(=O)CC[C@@H]4[C@H]3CC[C@@]21C,inactive,
COC(=O)CCCCC(=O)OC,inactive,
CCCCCCCCCCCCc1ccccc1S(=O)(=O)O,,83.3 µM (active)
CC(=O)CC(C)(C)O,inactive,
C[C@@H]1C[C@H]2[C@@H]3CCC4=CC(=O)C=C[C@]4(C)[C@@]3(F)[C@@H](O)C[C@]2(C)[C@@]1(O)C(=O)COP(=O)(O)O,inactive,
CC1=C(/C=C/C(C)=C/C=C/C(C)=C/C(=O)O)C(C)(C)CCC1,,0.446 µM (active)
O=C(O)c1ccccc1C(c1ccc(O)cc1)c1ccc(O)cc1,inactive,
Nc1cccc2c(N)cccc12,inactive,
CC(O)CO (stereo unspecified),inactive,
c1ccc2c(c1)ccc1ccccc12,inactive,
CCCCCCCCOC(=O)CCCCCCCCC(=O)OCCCCCCCC,inactive,
Oc1cc2ccccc2c2ccccc12,inactive,

Compound,outcome,AC50
CC(C)(C)c1cccc(C(C)(C)C)c1O,inactive,
Cc1cc(C)c(O)c(C)c1,inactive,
CCN(CC)CCNc1ccc(CNC=O)c2sc3ccc(OC)cc3c(=O)c12,,34.6 µM (active)
Cc1cc(CCN2CCN(c3nsc4ccccc34)CC2)cc2c1NC(=O)CC2(C)C,,77.8 µM (active)
CN(C)C=O,inactive,
OC1CCCCC1,inactive,
CC(=O)NC1(c2cccc(F)c2)CCN(CC[C@@]2(c3ccc(Cl)c(Cl)c3)CN(c3ccccc3)C(=O)CO2)CC1,,13.1 µM (active)
CCCCCCCCCCCCN1CCCC1=O,inactive,
CCCCCCCCCCCCCCCS(=O)(=O)Oc1ccccc1,inactive,
N#C[C@@H]1CC(F)(F)CN1C(=O)CNC1CC2CCC(C1)N2c1ncccn1 (stereo partly specified),inactive,
O=C(O)Cc1cc(I)c(Oc2cc(I)c(O)c(I)c2)c(I)c1,,58.1 µM (active)
CN1CCN(c2ccccc2/C=C2\SCCN(c3ccc(Cl)c(Cl)c3)C2=O)CC1,,50 µM (active)
CCCCC(CC)COC(=O)CCCCC(=O)OCC(CC)CCCC (stereo unspecified),inactive,
CCCOC(=O)c1ccc(O)cc1,inactive,
CCCCCCC(=O)O,inactive,
